From PubChem
Only some compounds are listed: those with a hit (about 3.4% of all), similar ones and a draw of the others.
MITF primary: blocks human microphthalmia-associated transcription factor | inhibition, % at 2.6 µM | AlphaScreen MITF homodimerization, bead proximity signal | O75030 | AID 1259374 | 0.91% of 650,000 active; in the data active means inhibition above about 50%;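 further: 0% = vehicle wells with protein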
Target sequence (O75030 whole entry, looked up): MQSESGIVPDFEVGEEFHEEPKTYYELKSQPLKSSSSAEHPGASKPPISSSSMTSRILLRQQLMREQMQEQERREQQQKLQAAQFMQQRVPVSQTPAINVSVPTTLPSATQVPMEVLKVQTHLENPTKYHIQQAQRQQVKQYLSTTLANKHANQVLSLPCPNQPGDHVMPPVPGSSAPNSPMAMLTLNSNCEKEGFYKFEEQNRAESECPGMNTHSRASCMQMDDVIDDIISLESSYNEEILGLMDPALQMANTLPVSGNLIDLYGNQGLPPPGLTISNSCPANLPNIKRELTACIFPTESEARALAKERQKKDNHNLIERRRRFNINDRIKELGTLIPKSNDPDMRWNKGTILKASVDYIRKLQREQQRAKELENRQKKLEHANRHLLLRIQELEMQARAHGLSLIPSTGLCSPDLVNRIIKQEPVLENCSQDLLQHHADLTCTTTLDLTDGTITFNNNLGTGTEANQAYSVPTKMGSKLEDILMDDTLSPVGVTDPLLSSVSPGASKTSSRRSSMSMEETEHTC
GPR151 activ: activates the human receptor GPR151; PathHunter beta-arrestin GPR151 cells, luminescence; 1% of 650,000 active; activation, % at 11.2 µM; Q8TDV0; in the data active means activation above about 4.9%;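 further: 0% = median of compound wells and 100% = cells with positive control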
TEAD-YAP block: TEAD-YAP interaction inhibition; 1.4% of 640,000 active; HEK-TIYL cells, TEAD-Gal4/YAP UAS-luciferase luminescence; AID 1259422; inhibition, % at 9.12 µM; in the data active means inhibition above about 32%;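 further: 0% = median of test compound wells and 100% = reference inhibitor wells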
FBW7 activator: human FBW7 E3 ligase activation, primary screen; AID 1259310; Q969H0; 0.13% of 650,000 active; AlphaScreen FBW7–phospho-cyclin E peptide binding, activator screen; normalized activity (activation), % at 26.1 µM; in the data active means normalized activity above about 1.9%;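 further: purified mutant Fbw7 with reduced substrate affinity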
GPR151 confirm: confirmation of human GPR151 activators. GPR151 PathHunter beta-arrestin cells, luminescence, 90 min; % of EA-reagent control over plate median. activation, % at 11.2 µM. shares compounds with GPR151 activ. 6,700 tested, under 10 active;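 active means mean percent activation across replicates above the confirmation screen cutoff of 4.91%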
GPR119 ag: GPR119 activation, counter-screen for GPR151 activators; shares compounds with GPR151 activ; GPR119 PathHunter beta-arrestin cells, luminescence, 90 min; 0 = compound-well median, 100 = enzyme-acceptor control; activation, % at 11.2 µM; 0.3% of 6,700 active; AID 1508611;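 active means mean percent activation in the counterscreen above 29.09%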;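 further: counterscreen on off-target GPR119 to flag nonselective hits from the GPR151 activator screen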
Numbers without * were called inactive; x = no result shown; ! = a repeat was not active.

SMILES	MITF primary	GPR151 activ	TEAD-YAP block	FBW7 activator	GPR151 confirm	GPR119 ag
Cc1cccc(C(=O)N2CCN3C(=O)[C@H](CCCCN)NC(=O)[C@H]3C2)c1	-1	1	-4	0	x	x
O=C(Nc1cccc(-c2nc3ccccc3o2)c1)c1cc(=O)c2ccccc2o1	-2	0	-1	0	x	x
O=C(CSc1ncc(-c2cccc(Br)c2)o1)Nc1ccc(F)cc1F	-3	9.3*	6	0	-4	-12
Cn1cc(C(=O)Nc2cc(Oc3ccc(F)cc3F)cc([N+](=O)[O-])c2)c2ccccc2c1=O	-1	-1	5	1	x	x
CCOc1ccc(S(=O)(=O)N(CC(=O)Nc2ccc(C)c(Cl)c2)c2ccccc2)cc1	14	0	-2	0	x	x
Cc1ccc(-n2cnnn2)c(S(=O)(=O)N2CCOCC2)c1	1	5.4*	6	0	0	6
CCCCS(=O)c1sc2nc(-c3cccs3)cc(-c3ccccc3)c2c1N (centres undefined)	8	1	4	0	x	x
COCC(=O)N(C)c1nnc(-c2cccnc2)s1	-7	0	6	0	x	x
COc1ccc(S(=O)(=O)NNC(=O)Nc2ccc(Cl)cc2)cc1	-5	8.3*	-4	0	1	9
COc1ccc(C(=O)CSc2nnc(-c3ccoc3C)o2)cc1	4	3	-11	1	x	x
OC1(c2cccc(F)c2)CCN(Cc2ccncc2)CC1	20	6.1*	-15	1	1	17
CCOc1ccc(NC(=O)CNC(=O)c2ccc(C(C)(C)C)cc2)cc1	8	9.1*	8	0	0	-9
O=C(Nc1ccc(S(=O)(=O)NCc2ccccc2)cc1)N1CCCC1	1	7.0*	1	0	0	15
COc1ccc(C2CC(c3ccc(Cl)cc3)Nc3ncnn32)c(OC)c1OC (centres undefined)	7	2	5	0	x	x
O=C(NCCc1c[nH]c2ccccc12)C12CC3CC(CC(O)(C3)C1)C2	6	7.6*	-11	0	0	-1
COCCNC(=O)c1cc(-c2ccc(OC)c(OC)c2)no1	-13	1	-9	0	x	x
COc1ccccc1NS(=O)(=O)c1ccc(Br)c(C(=O)Nc2ccccc2)c1	11	2	5	0	x	x
CCOC(=O)C1=C(C)N=c2s/c(=C\c3ccc(OCc4cccc5ccccc45)cc3)c(=O)n2C1c1ccc(Cl)cc1 (centres undefined)	2	1	-19	0	x	x
O=[N+]([O-])c1ccc(C(O)CNCCCN2CCOCC2)cc1 (centres undefined)	-1	7.0*	12	0	-1	-11
O=C(Cc1ccccc1)Nc1cnn(-c2cccc(C(=O)Nc3ccc(Cn4ccnc4)cc3)c2)c1	-4	0	3	0	x	x
O=C1CS/C(=N/N=C/c2ccc(I)o2)N1	6	-1	-24	0	x	x
CCOc1ccc(-n2c(SCC(=O)Nc3cc(C)on3)nc3c(c2=O)SCC3)cc1	4	5.1*	-38	0	1	5
CCC(C)NC(=O)COc1ccc(OC)cc1 (centres undefined)	-4	0	-5	0	x	x
c1nc(NC2CC2)c2[nH]c(N3CCOCC3)nc2n1	9	5.0*	4	0	-1	1
Cc1ccccc1C(NC(=O)C1CCN(C(=O)NC(C)(C)C)CC1)c1ncccc1C (centres undefined)	-1	0	5	0	x	x
SMILES	MITF primary	GPR151 activ	TEAD-YAP block	FBW7 activator	GPR151 confirm	GPR119 ag
CCN1/C(=C/c2ccc3ccccc3[n+]2CC)Sc2cc(NC(C)=O)ccc21	-7	0	4	0	x	x
Cc1cc(NCc2cccnc2)nc(-c2c(C)noc2C)n1	3	1	0	0	x	x
COc1ccccc1C(=O)Nc1ccc(NC(C)=O)cn1	-5	0	-34	0	x	x
CC(C)(C)c1ccc(OCCCC(=O)Nc2sc3c(c2C(N)=O)CCCC3)cc1	12	6.5*	1	0	0	8
Cc1ccc(NC(=O)c2sc3nc(C)nc(N4CCN(c5ccccn5)CC4)c3c2C)c(Br)c1	-1	8.8*	1	0	-1	11
CCOc1ccc(-n2c(=C(C#N)C#N)s/c(=C/c3ccc(OC)cc3)c2=O)cc1	4	-2	-3	0	x	x
CCCOc1ccc(/C(O)=C2/C(=O)C(=O)N(CCCN(C)C)C2c2ccc(F)cc2)c(C)c1 (centres undefined)	-4	5.3*	2	0	-1	0
CCN1C(=O)[C@H]2[C@H]3[C@H](O)[C@H](O)C/C(=N\OCC(C)C)[C@@H]3CC[C@H]2C1=O	14	6.6*	x	0	0	12
O=C(c1ccccc1[N+](=O)[O-])N(Cc1ccc(Cl)cc1)C1CCS(=O)(=O)C1 (centres undefined)	-14	5.0*	0	0	1	-2
O=C(NCCO)c1cccc(-c2nccnc2NCc2cccs2)c1	10	0	2	0	x	x
O=C(Nc1ccc(F)cc1)c1cccc(Cl)c1	-5	-2	-25	0	x	x
CC(C)CCN1CCNC(=O)C1CC(=O)N(Cc1nccn1C)C(C)C (centres undefined)	5	5.8*	5	0	-1	-4
CCN(CC)CCCCCCn1c(C)cc(=O)n(C)c1=O	36	0	-1	0	x	x
COc1ccc(-c2cnc3c(Nc4cc(OC)c(OC)c(OC)c4)nccn23)cc1	-3	1	-8	0	x	x
Cc1nc(NC(=O)CSc2nnc(-c3ccccc3N)n2C)sc1C	-1	1	7	0	x	x
CCOC(=O)C(C#N)C(=O)c1ccc(F)c(F)c1 (centres undefined)	-5	-1	0	0	x	x
COC(=O)C1=C(C)N=c2s/c(=C\c3ccc(C)cc3)c(=O)n2C1c1cccs1 (centres undefined)	4	1	10	0	x	x
CCOC(=O)C1C(=O)C=C(c2ccc(C)cc2)CC1c1ccccc1OCC (centres undefined)	15	5.3*	3	0	0	0
CC(NC(=O)NC1CCCCC1)c1nc(-c2cccnc2)n[nH]1 (centres undefined)	17	1	8	1	x	x
CC(C)(Sc1cc(C(C)(C)C)c(O)c(C(C)(C)C)c1)Sc1cc(C(C)(C)C)c(O)c(C(C)(C)C)c1	2	11*!	-3	0	0	4
COc1ccc(CN2CCc3nnc(CCc4ccccc4)n3CC2)c(F)c1	14	-2	6	0	x	x
COc1cc(C#N)ccc1OCC(=O)N(C)Cc1ccc(F)cc1	-15	8.0*	-11	0	1	-8
Cc1cc(=O)[nH]c2nnc(SCC(=O)N3CCCCCC3)n12	-4	6.1*	4	0	0	0
O=C1CCC(C(=O)NCc2nnc3n2CCN(Cc2ccccc2C(F)(F)F)CC3)N1 (centres undefined)	1	9.8*	-3	0	0	-4
Cc1ccc(N(CC(=O)N2CCCCCC2)S(=O)(=O)c2ccccc2)cc1C	-3	5.8*	0	0	1	14
